Measured values reported in PubChem BioAssay AID1159580 (chemical genetic matrix, 2015).
In all, about 5,500 compounds went through this assay and about 2,000 (36%) were called active. Inconclusive results (about 18%) are left out. No stated cut-off is given here; in the data, active means normalized growth mostly below about 0.91 (no sharp cut-off); inconclusive means no clear call, values can overlap the other calls; inactive means mostly above about 0.92. This is one part of the list.

Assay: chemical genetic growth profiling, strain panel (AID 1159580);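 further: tested at 20 µM; growth read once vehicle control cultures reached saturation at 30 °C; 1 = growth at the plate median or of vehicle wells; lower values mean less growth of the strain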
Conditions: growth OD
[1] = S. cerevisiae deletion strains, locus YAL013W, strain DEP1, active compounds read low
[2] = S. cerevisiae deletion strains, locus YBR229C, strain ROT2, active compounds read low
[3] = S. cerevisiae deletion strains, locus YDL101C, strain DUN1, active compounds read low
[4] = S. cerevisiae deletion strains, locus YDL134C, strain PPH21, active compounds read low
[5] = S. cerevisiae deletion strains, locus YDR150W, strain NUM1, active compounds read low
[6] = S. cerevisiae deletion strains, locus YEL061C, strain CIN8, active compounds read low
[7] = S. cerevisiae deletion strains, locus YGR078C, strain PAC10, active compounds read low
[8] = S. cerevisiae deletion strains, locus YHR030C, strain SLT2, active compounds read low
[9] = S. cerevisiae deletion strains, locus YHR087W, strain rtc3, active compounds read low
[10] = S. cerevisiae deletion strains, locus YJR043C, strain POL32, active compounds read low
[11] = S. cerevisiae deletion strains, locus YJR075W, strain HOC1, active compounds read low
[12] = S. cerevisiae deletion strains, locus YLR039C, strain RIC1, active compounds read low
[13] = S. cerevisiae deletion strains, locus YLR058C, strain SHM2 (second series), active compounds read low
[14] = S. cerevisiae deletion strains, locus YLR085C, strain ARP6, active compounds read low
[15] = S. cerevisiae deletion strains, locus YLR262C, strain YPT6, active compounds read low
[16] = S. cerevisiae deletion strains, locus YML094W, strain GIM5, active compounds read low
[17] = S. cerevisiae deletion strains, locus YMR219W, strain ESC1, active compounds read low
[18] = S. cerevisiae deletion strains, locus YMR263W, strain SAP30, active compounds read low
[19] = S. cerevisiae deletion strains, locus YNL128W, strain TEP1, active compounds read low
[20] = S. cerevisiae deletion strains, locus YNL153C, strain GIM3, active compounds read low
[21] = S. cerevisiae deletion strains, locus YNL298W, strain CLA4 (second series), active compounds read low
[22] = S. cerevisiae deletion strains, locus YNL322C, strain KRE1, active compounds read low
[23] = S. cerevisiae deletion strains, locus YNR030W, strain Alg12, active compounds read low
[24] = S. cerevisiae deletion strains, locus YPL055C, strain LGE1, active compounds read low
[25] = S. cerevisiae deletion strains, locus YPL241C, strain CIN2, active compounds read low
[26] = S. cerevisiae deletion strains, locus YPR135W, strain CTF4, active compounds read low
[27] = S. cerevisiae deletion strains, locus YJL187C, strain SWE1, active compounds read low

Measured: normalized growth

O=S(=O)(CCN1CCOCC1)c1ccc(Cl)cc1
inactive: [1] 0.995 | [2] 0.982 | [3] 0.967 | [4] 0.993 | [5] 1.01 | [6] 0.993 | [7] 0.983 | [8] 1.06 | [9] 0.982 | [10] 1 | [11] 0.998 | [12] 1 | [13] 0.963 | [14] 0.974 | [15] 1.07 | [16] 0.982 | [17] 0.982 | [18] 0.99 | [19] 0.987 | [20] 1.01 | [21] 0.996 | [22] 0.985 | [23] 0.987 | [24] 0.982 | [25] 0.986 | [26] 1.15 | S. cerevisiae strains, strain wild type, active compounds read low 0.976

COc1ccc2c(c1)c(CC(=O)N1CCOCC1)c(C)n2C(=O)c1ccc(Cl)cc1
inactive: S. cerevisiae deletion strains, locus YAL040C, strain CLN3, active compounds read low 0.996 | S. cerevisiae deletion strains, locus YCL061C, strain MRC1 (second series), active compounds read low 1.01 | S. cerevisiae deletion strains, locus YDR363W, strain ESC2, active compounds read low 1.03 | S. cerevisiae deletion strains, locus YER002W, strain NOP16, active compounds read low 0.998 | [7] 1.01 | S. cerevisiae deletion strains, locus YGR229C, strain SMI1, active compounds read low 1 | [18] 1.01 | S. cerevisiae deletion strains, locus YNL175C, strain NOP13, active compounds read low 1.01 | S. cerevisiae deletion strains, locus YNL197C, strain WHI3, active compounds read low 1.01 | S. cerevisiae deletion strains, locus YNL224C, strain SQS1, active compounds read low 0.993 | [22] 1.01 | S. cerevisiae deletion strains, locus YOR083W, strain WHI5 (second series), active compounds read low 0.999 | [25] 1.01

Clc1ccc2c(c1)c1ccccc1n2CN1CCOCC1
active: S. cerevisiae deletion strains, locus YDR477W, strain SNF1, active compounds read low 0.541 | S. cerevisiae deletion strains, locus YER123W, strain YCK3, active compounds read low 0.588 | S. cerevisiae deletion strains, locus YER133W, strain GLC7, active compounds read low 0.641 | S. cerevisiae deletion strains, locus YGR040W, strain KSS1, active compounds read low 0.592 | S. cerevisiae deletion strains, locus YGR092W, strain DBF2, active compounds read low 0.208 | [8] 0.679 | S. cerevisiae deletion strains, locus YKL048C, strain ELM1, active compounds read low 0.696 | S. cerevisiae deletion strains, locus YKL067W, strain YNK1, active compounds read low 0.709 | S. cerevisiae deletion strains, locus YKL203C, strain TOR2, active compounds read low 0.598 | S. cerevisiae deletion strains, locus YLR113W, strain HOG1, active compounds read low 0.755 | S. cerevisiae deletion strains, locus YLR403W, strain SFP1, active compounds read low 0.612 | S. cerevisiae deletion strains, locus YNL307C, strain MCK1 (second series), active compounds read low 0.602 | S. cerevisiae deletion strains, locus YOR061W, strain CKA2, active compounds read low 0.558 | S. cerevisiae deletion strains, locus YOR119C, strain RIO1, active compounds read low 0.501 | S. cerevisiae deletion strains, locus YPL031C, strain PHO85, active compounds read low 0.545 | S. cerevisiae deletion strains, locus YPL204W, strain HRR25, active compounds read low 0.641 | S. cerevisiae deletion strains, locus YPL256C, strain CLN2, active compounds read low 0.823
inactive: S. cerevisiae deletion strains, locus YAR019C, strain CDC15, active compounds read low 0.935 | S. cerevisiae deletion strains, locus YBL105C, strain PKC1, active compounds read low 0.941 | S. cerevisiae deletion strains, locus YBR135W, strain CKS1, active compounds read low 0.925 | S. cerevisiae deletion strains, locus YBR136W, strain MEC1, active compounds read low 0.957 | S. cerevisiae deletion strains, locus YBR160W, strain CDC28, active compounds read low 0.945 | S. cerevisiae deletion strains, locus YDL017W, strain CDC7, active compounds read low 0.938 | S. cerevisiae deletion strains, locus YDL028C, strain MPS1, active compounds read low 0.95 | [3] 0.975 | S. cerevisiae deletion strains, locus YDL108W, strain KIN28, active compounds read low 0.949 | S. cerevisiae deletion strains, locus YDL132W, strain cdc53, active compounds read low 0.918 | S. cerevisiae deletion strains, locus YDL214C, strain PRR2, active compounds read low 0.753 | S. cerevisiae deletion strains, locus YDR052C, strain DBF4, active compounds read low 0.951 | S. cerevisiae deletion strains, locus YDR054C, strain cdc34, active compounds read low 0.926 | S. cerevisiae deletion strains, locus YDR226W, strain ADK1, active compounds read low 0.933 | S. cerevisiae deletion strains, locus YFL009W, strain cdc4, active compounds read low 0.934 | S. cerevisiae deletion strains, locus YFL029C, strain CAK1, active compounds read low 0.917 | S. cerevisiae deletion strains, locus YFR003C, strain YPI1, active compounds read low 0.945 | S. cerevisiae deletion strains, locus YFR019W, strain FAB1, active compounds read low 0.894 | S. cerevisiae deletion strains, locus YFR028C, strain CDC14, active compounds read low 0.952 | S. cerevisiae deletion strains, locus YGR052W, strain FMP48, active compounds read low 0.603 | S. cerevisiae deletion strains, locus YHR079C, strain IRE1, active compounds read low 0.79 | S. cerevisiae deletion strains, locus YHR082C, strain KSP1, active compounds read low 0.764 | S. cerevisiae deletion strains, locus YHR205W, strain SCH9, active compounds read low 0.714 | S. cerevisiae deletion strains, locus YIL147C, strain SLN1, active compounds read low 0.944 | S. cerevisiae deletion strains, locus YJL095W, strain BCK1, active compounds read low 0.724 | S. cerevisiae deletion strains, locus YJL128C, strain PBS2, active compounds read low 0.921 | S. cerevisiae deletion strains, locus YJL157C, strain FAR1, active compounds read low 0.722 | S. cerevisiae deletion strains, locus YJR016C, strain ILV3, active compounds read low 0.943 | S. cerevisiae deletion strains, locus YJR066W, strain TOR1 (second series), active compounds read low 0.738 | S. cerevisiae deletion strains, locus YJR066W, strain TOR1, active compounds read low 0.619 | S. cerevisiae deletion strains, locus YKL101W, strain HSL1, active compounds read low 0.728 | S. cerevisiae deletion strains, locus YKL193C, strain SDS22, active compounds read low 0.916 | S. cerevisiae deletion strains, locus YLR133W, strain CKI1, active compounds read low 0.776 | S. cerevisiae deletion strains, locus YML070W, strain DAK1, active compounds read low 0.748 | S. cerevisiae deletion strains, locus YMR001C, strain CDC5, active compounds read low 0.92 | S. cerevisiae deletion strains, locus YMR205C, strain PFK2 (second series), active compounds read low 0.757 | S. cerevisiae deletion strains, locus YMR277W, strain FCP1, active compounds read low 0.929 | S. cerevisiae deletion strains, locus YNL006W, strain LST8, active compounds read low 0.934 | S. cerevisiae deletion strains, locus YNL020C, strain ARK1, active compounds read low 0.771 | S. cerevisiae deletion strains, locus YNL161W, strain CBK1, active compounds read low 0.928 | S. cerevisiae deletion strains, locus YNL183C, strain NPR1, active compounds read low 0.658 | S. cerevisiae deletion strains, locus YNL207W, strain RIO2, active compounds read low 0.914 | S. cerevisiae deletion strains, locus YNL222W, strain SSU72, active compounds read low 0.927 | S. cerevisiae deletion strains, locus YOL078W, strain AVO1, active compounds read low 0.93 | S. cerevisiae deletion strains, locus YOL136C, strain PFK27, active compounds read low 0.72 | S. cerevisiae deletion strains, locus YOR231W, strain MKK1, active compounds read low 0.834 | S. cerevisiae deletion strains, locus YOR329C, strain SCD5, active compounds read low 0.934 | S. cerevisiae deletion strains, locus YPL153C, strain RAD53, active compounds read low 0.786 | S. cerevisiae deletion strains, locus YPL209C, strain IPL1, active compounds read low 0.939 | S. cerevisiae deletion strains, locus YPR025C, strain CCL1, active compounds read low 0.934 | S. cerevisiae deletion strains, locus YPR106W, strain ISR1, active compounds read low 0.94 | S. cerevisiae deletion strains, locus YPR111W, strain DBF20, active compounds read low 0.939 | S. cerevisiae deletion strains, strain NNK1, active compounds read low 0.949 | S. cerevisiae deletion strains, strain TSCII, active compounds read low 0.912

O=C(O/N=C\c1ccc2c(c1)OCO2)c1ccccc1Br
active: [1] 0.907 | [4] 0.827 | [6] 0.844 | [7] 0.927 | [8] 0.315 | [12] 0.491 | [14] 0.465 | [15] 0.577 | [16] 0.815 | [18] 0.892 | [21] 0.826 | [23] 0.857 | [24] 0.728 | [25] 0.834 | [26] 0.591
inactive: [2] 0.949 | [3] 0.961 | [5] 0.872 | [9] 0.928 | [27] 0.964 | [10] 0.926 | [11] 0.935 | [13] 0.973 | [17] 0.959 | [20] 0.959 | [22] 0.95

O=C(O)c1ccc(N=Cc2ccc3c(c2)OCO3)cc1
inactive: [1] 1 | [2] 0.991 | [3] 0.983 | [5] 0.879 | [6] 1.01 | [7] 0.994 | [8] 0.999 | [9] 1 | [27] 0.985 | [10] 0.997 | [11] 0.979 | S. cerevisiae deletion strains, locus YKL190W, strain CNB1, active compounds read low 1 | [12] 0.991 | [13] 0.99 | [14] 1.05 | [15] 0.998 | [16] 1 | [17] 0.988 | S. cerevisiae deletion strains, locus YMR307W, strain GAS1, active compounds read low 1.02 | [19] 1.04 | [20] 0.98 | [21] 1.04 | [22] 0.991 | [23] 1.01 | S. cerevisiae deletion strains, locus YOL006C, strain TOP1, active compounds read low 1.04 | [24] 0.984 | [25] 0.992 | [26] 0.997
